Holding throughout (experiment): HT-SELEX; high values mean tight binding
Common to all, as to conditions: protein: recombinant; vector His6-GST; dsDNA, one strand shown

One assay concerns the target T1, SALL4 ZFC4 WT (HT-SELEX) (Mus musculus, UniProt Q8BX22 870-940).
T1 sequence: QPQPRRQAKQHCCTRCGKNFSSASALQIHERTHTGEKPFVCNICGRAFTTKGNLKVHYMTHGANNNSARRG
In short, it runs like this: (§1)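 Library DNA (1.5 µg in cycle one, 200 ng in later cycles) was incubated with 1 µg of purified recombinant mouse SALL4 zinc finger cluster 4, residues 870–940, in 100 µl buffer (10 mM Tris–HCl pH 7.5, 50 mM NaCl, poly(dI-dC), DTT) at room temperature for 10 min. Up to 6 rounds of Ni2+ bead capture, washing, PCR amplification and reselection were run in triplicate. Reads from MiSeq sequencing were scanned for 6-mers. For each canonical k-mer, binding signal is its read fraction as fold change versus the original random library.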

For assay [1], the target named is T2, SALL4 ZFC4 R900W (HT-SELEX) (Mus musculus, UniProt Q8BX22 870-940, R900W).
T2 sequence: T1 sequence with R31W
In short, it runs like this: as §1

The target of assay [2] is T3, SALL4 ZFC4 G921D (HT-SELEX) (Mus musculus, UniProt Q8BX22 870-940, G921D).
T3 sequence: T1 sequence with G52D
A digest of the protocol: as §1

Where a chain is given by its changes, count along the chain named.

On to TGGGAA, for which the binding signal in the assay with SALL4 ZFC4 WT (HT-SELEX) is 0.795 ± 0.0577 fold-change vs cycle 0; in assay [1] it was 0.859 ± 0.0429 fold-change vs cycle 0; in assay [2] it was 0.877 ± 0.0259 fold-change vs cycle 0.
Regarding AGGTAG, the binding signal with SALL4 ZFC4 WT (HT-SELEX) is 0.817 ± 0.0419 fold-change vs cycle 0; in assay [1], 0.986 ± 0.0401 fold-change vs cycle 0; in assay [2], 0.998 ± 0.0166 fold-change vs cycle 0.
Take ACCTTC: the figures for the binding signal (in the assay with SALL4 ZFC4 WT (HT-SELEX); in assay [1]; in assay [2]) were 0.842 ± 0.0201 fold-change vs cycle 0, 0.982 ± 0.0475 fold-change vs cycle 0 and 1 ± 0.0224 fold-change vs cycle 0, respectively.
For GAGGGA, in that order: 0.53 ± 0.0239 fold-change vs cycle 0, 0.609 ± 0.0584 fold-change vs cycle 0 and 0.684 ± 0.0537 fold-change vs cycle 0.
Take GAGGAC: the binding signal with SALL4 ZFC4 WT (HT-SELEX) is 0.456 ± 0.0333 fold-change vs cycle 0; in assay [1], 0.581 ± 0.0167 fold-change vs cycle 0; in assay [2], 0.671 ± 0.0146 fold-change vs cycle 0.
Regarding TGATCA, the binding signal in the assay with SALL4 ZFC4 WT (HT-SELEX) was 1.35 ± 0.0953 fold-change vs cycle 0; in assay [1], 1.5 ± 0.0834 fold-change vs cycle 0; in assay [2], 1.47 ± 0.128 fold-change vs cycle 0.
Turning to GTACGA, the figures for the binding signal (with SALL4 ZFC4 WT (HT-SELEX); in assay [1]; in assay [2]) were 0.706 ± 0.0277 fold-change vs cycle 0, 0.794 ± 0.0311 fold-change vs cycle 0 and 0.843 ± 0.0399 fold-change vs cycle 0, respectively.
For CCTTCG, in that order: 0.394 ± 0.0327 fold-change vs cycle 0, 0.487 ± 0.0246 fold-change vs cycle 0 and 0.582 ± 0.0265 fold-change vs cycle 0.
Turning to AGTAGC, the binding signal with SALL4 ZFC4 WT (HT-SELEX) turned out to be 0.643 ± 0.0074 fold-change vs cycle 0; in assay [1], 0.756 ± 0.0367 fold-change vs cycle 0; in assay [2], 0.856 ± 0.0498 fold-change vs cycle 0.
On to TAAACA, for which the results for the binding signal (with SALL4 ZFC4 WT (HT-SELEX); in assay [1]; in assay [2]) were 1.9 ± 0.127 fold-change vs cycle 0, 1.91 ± 0.125 fold-change vs cycle 0 and 1.73 ± 0.187 fold-change vs cycle 0, respectively.
Take AACCCG: the figures for the binding signal (with SALL4 ZFC4 WT (HT-SELEX); in assay [1]; in assay [2]) were 0.371 ± 0.0321 fold-change vs cycle 0, 0.432 ± 0.0178 fold-change vs cycle 0 and 0.538 ± 0.0569 fold-change vs cycle 0, respectively.
Consider AGCCCT, for which the binding signal in the assay with SALL4 ZFC4 WT (HT-SELEX) worked out at 0.343 ± 0.0204 fold-change vs cycle 0; in assay [1], 0.423 ± 0.0426 fold-change vs cycle 0; in assay [2], 0.56 ± 0.0891 fold-change vs cycle 0.
As to AACAAT, the results for the binding signal (with SALL4 ZFC4 WT (HT-SELEX); in assay [1]; in assay [2]) were 2.06 ± 0.132 fold-change vs cycle 0, 1.95 ± 0.114 fold-change vs cycle 0 and 1.79 ± 0.145 fold-change vs cycle 0, respectively.
On to ATTCGC, for which the binding signal was 0.463 ± 0.033 fold-change vs cycle 0 in the assay with SALL4 ZFC4 WT (HT-SELEX), 0.495 ± 0.0145 fold-change vs cycle 0 in assay [1] and 0.637 ± 0.0822 fold-change vs cycle 0 in assay [2].
Turning to GTCGAA, the binding signal in the assay with SALL4 ZFC4 WT (HT-SELEX) came to 0.506 ± 0.0326 fold-change vs cycle 0; in assay [1], 0.599 ± 0.0193 fold-change vs cycle 0; in assay [2], 0.7 ± 0.0299 fold-change vs cycle 0.
TATTCA: the binding signal in the assay with SALL4 ZFC4 WT (HT-SELEX) was found to be 2.4 ± 0.138 fold-change vs cycle 0; in assay [1], 2.03 ± 0.0979 fold-change vs cycle 0; in assay [2], 1.83 ± 0.191 fold-change vs cycle 0.
For GCCAAA, the binding signal is 0.353 ± 0.00667 fold-change vs cycle 0 with SALL4 ZFC4 WT (HT-SELEX), 0.404 ± 0.0166 fold-change vs cycle 0 in assay [1] and 0.545 ± 0.0739 fold-change vs cycle 0 in assay [2].
For GAGTTA, in that order: 1.47 ± 0.0406 fold-change vs cycle 0, 1.52 ± 0.0183 fold-change vs cycle 0 and 1.45 ± 0.0562 fold-change vs cycle 0.
Consider ATTCTA, for which the figures for the binding signal (in the assay with SALL4 ZFC4 WT (HT-SELEX); in assay [1]; in assay [2]) were 2.06 ± 0.0756 fold-change vs cycle 0, 2.07 ± 0.113 fold-change vs cycle 0 and 1.81 ± 0.213 fold-change vs cycle 0, respectively.
For ACGAGT the same measures were 0.767 ± 0.0224 fold-change vs cycle 0, 0.897 ± 0.033 fold-change vs cycle 0 and 0.922 ± 0.0421 fold-change vs cycle 0.
With CATCAC, the binding signal with SALL4 ZFC4 WT (HT-SELEX) is 0.892 ± 0.0417 fold-change vs cycle 0; in assay [1], 0.975 ± 0.0159 fold-change vs cycle 0; in assay [2], 1.032 ± 0.00917 fold-change vs cycle 0.
GCCTAA: the binding signal amounted to 0.547 ± 0.0354 fold-change vs cycle 0 in the assay with SALL4 ZFC4 WT (HT-SELEX), 0.643 ± 0.0255 fold-change vs cycle 0 in assay [1] and 0.746 ± 0.0372 fold-change vs cycle 0 in assay [2].
For the sequence AAAATT, the binding signal came to 3.32 ± 0.292 fold-change vs cycle 0 with SALL4 ZFC4 WT (HT-SELEX), 2.14 ± 0.119 fold-change vs cycle 0 in assay [1] and 1.94 ± 0.175 fold-change vs cycle 0 in assay [2].
For the sequence AGAACG, the binding signal in the assay with SALL4 ZFC4 WT (HT-SELEX) amounted to 0.692 ± 0.0289 fold-change vs cycle 0; in assay [1], 0.817 ± 0.046 fold-change vs cycle 0; in assay [2] it was 0.844 ± 0.0513 fold-change vs cycle 0.
CCCCTC: the binding signal with SALL4 ZFC4 WT (HT-SELEX) turned out to be 0.31 ± 0.0217 fold-change vs cycle 0; in assay [1] it was 0.35 ± 0.0216 fold-change vs cycle 0; in assay [2], 0.456 ± 0.0591 fold-change vs cycle 0.
For ATAACA the same measures were 2.52 ± 0.194 fold-change vs cycle 0, 2.06 ± 0.122 fold-change vs cycle 0 and 1.83 ± 0.192 fold-change vs cycle 0.
On to TCTTCA, for which the binding signal with SALL4 ZFC4 WT (HT-SELEX) was 1.42 ± 0.033 fold-change vs cycle 0; in assay [1], 1.6 ± 0.094 fold-change vs cycle 0; in assay [2] it was 1.48 ± 0.131 fold-change vs cycle 0.
Take CATCAA: the binding signal with SALL4 ZFC4 WT (HT-SELEX) came out at 1.23 ± 0.0349 fold-change vs cycle 0; in assay [1], 1.37 ± 0.0542 fold-change vs cycle 0; in assay [2], 1.32 ± 0.0556 fold-change vs cycle 0.
For AACCCT, in that order: 0.85 ± 0.042 fold-change vs cycle 0, 0.958 ± 0.0297 fold-change vs cycle 0 and 0.971 ± 0.0387 fold-change vs cycle 0.
As to AGAATG, the binding signal with SALL4 ZFC4 WT (HT-SELEX) came to 1.34 ± 0.0249 fold-change vs cycle 0; in assay [1], 1.52 ± 0.0481 fold-change vs cycle 0; in assay [2] it was 1.35 ± 0.0697 fold-change vs cycle 0.
As to CTGATC, the values for the binding signal (with SALL4 ZFC4 WT (HT-SELEX); in assay [1]; in assay [2]) were 0.794 ± 0.0362 fold-change vs cycle 0, 0.948 ± 0.0293 fold-change vs cycle 0 and 1.02 ± 0.0279 fold-change vs cycle 0, respectively.
In the case of GCAAGA, the binding signal with SALL4 ZFC4 WT (HT-SELEX) amounted to 0.671 ± 0.0141 fold-change vs cycle 0; in assay [1] it was 0.766 ± 0.0335 fold-change vs cycle 0; in assay [2], 0.825 ± 0.0528 fold-change vs cycle 0.
Take ACCCTG: the binding signal with SALL4 ZFC4 WT (HT-SELEX) worked out at 0.474 ± 0.0232 fold-change vs cycle 0; in assay [1] it was 0.563 ± 0.034 fold-change vs cycle 0; in assay [2] it was 0.648 ± 0.0451 fold-change vs cycle 0.
Turning to GAAATC, the binding signal with SALL4 ZFC4 WT (HT-SELEX) was 1.25 ± 0.0302 fold-change vs cycle 0; in assay [1], 1.28 ± 0.0173 fold-change vs cycle 0; in assay [2], 1.27 ± 0.0773 fold-change vs cycle 0.
CGACTA: the binding signal turned out to be 0.59 ± 0.0236 fold-change vs cycle 0 in the assay with SALL4 ZFC4 WT (HT-SELEX), 0.656 ± 0.0311 fold-change vs cycle 0 in assay [1] and 0.777 ± 0.0234 fold-change vs cycle 0 in assay [2].
For CAATCG, in that order: 0.623 ± 0.00929 fold-change vs cycle 0, 0.726 ± 0.0311 fold-change vs cycle 0 and 0.821 ± 0.0438 fold-change vs cycle 0.
For ATTGAA, in that order: 2.11 ± 0.107 fold-change vs cycle 0, 2.06 ± 0.169 fold-change vs cycle 0 and 1.86 ± 0.169 fold-change vs cycle 0.
Take GCTACC: the values for the binding signal (in the assay with SALL4 ZFC4 WT (HT-SELEX); in assay [1]; in assay [2]) were 0.35 ± 0.0217 fold-change vs cycle 0, 0.419 ± 0.0155 fold-change vs cycle 0 and 0.543 ± 0.0413 fold-change vs cycle 0, respectively.
Take ATCACC: the binding signal with SALL4 ZFC4 WT (HT-SELEX) was 0.917 ± 0.0379 fold-change vs cycle 0; in assay [1], 0.988 ± 0.0223 fold-change vs cycle 0; in assay [2], 1.06 ± 0.0273 fold-change vs cycle 0.
In the case of AAATGT, the results for the binding signal (with SALL4 ZFC4 WT (HT-SELEX); in assay [1]; in assay [2]) were 1.68 ± 0.0685 fold-change vs cycle 0, 1.7 ± 0.0668 fold-change vs cycle 0 and 1.58 ± 0.133 fold-change vs cycle 0, respectively.
Consider TACAGA, for which the figures for the binding signal (with SALL4 ZFC4 WT (HT-SELEX); in assay [1]; in assay [2]) were 1.3 ± 0.0338 fold-change vs cycle 0, 1.38 ± 0.0448 fold-change vs cycle 0 and 1.33 ± 0.0789 fold-change vs cycle 0, respectively.
For ATCCCC, the binding signal with SALL4 ZFC4 WT (HT-SELEX) stood at 0.549 ± 0.0564 fold-change vs cycle 0; in assay [1], 0.604 ± 0.0359 fold-change vs cycle 0; in assay [2], 0.664 ± 0.0449 fold-change vs cycle 0.

The values above are taken from PMC9838217, “Structure of SALL4 zinc finger domain reveals link between AT-rich DNA binding and Okihiro syndrome”.
